The record followed here is PubChem BioAssay (NCI).

Each structure is given as a SMILES string. “And” between values parts separate entries of the source, which are not always exact repeats. Equal values may be shown once. Compounds without any hit were thinned out: in the full panel of roughly 83,000, 20% have a hit.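 48-hour exposure, single concentration, 96-well plates; percent growth endpoint where 0 means no net growth. Active: below 10.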 The source made the active and inactive calls.

Among the test systems are T-47D breast; BT-549 breast; MDA-MB-435 melanoma; SW-620 colon; MCF7 breast; HCT-116 colon; HCC-2998 colon; KM12 colon.
Holding throughout (experiment): NCI-60 one-dose screen, 48 h (100 = growth as untreated, 0 = no growth, -100 = all killed)

In the case of `COc1cc(/C=C2\CCC/C(=C\c3cc(CN4CCCC4)c(O)c(OC)c3)C2=O)cc(CN2CCCC2)c1O`, the growth with T-47D breast (10 µM unless noted) was 95.9% (inactive); in the experiment on BT-549 breast (10 µM unless noted), 49.2% (inactive); with MDA-MB-435 melanoma (10 µM unless noted) it was 8.88% (active); in the experiment with SW-620 colon (10 µM unless noted), 25.8% (inactive); in the experiment with MCF7 breast (10 µM unless noted), 14.3% (inactive); in the experiment on HCT-116 colon (10 µM unless noted), -34.5% (active). In addition, the values for the growth in the experiment with HCC-2998 colon (10 µM unless noted) and in the experiment with KM12 colon (10 µM unless noted) were 52.3% (inactive) and 11.9% (inactive), respectively.
With `COc1ccccc1/C=C/C(=O)/C=C/c1ccccc1OC`, the growth was -41.1% (active) and 4.16% (active) in the experiment with T-47D breast (10 µM unless noted); -51.9% (active) and -30.6% (active) in the experiment on BT-549 breast (10 µM unless noted); -30.8% (active) in the experiment with MDA-MB-435 melanoma (10 µM unless noted); -27.1% (active) and -20% (active) with SW-620 colon (10 µM unless noted); 5.62% (active) and 17.9% (inactive) with MCF7 breast (10 µM unless noted); -81.7% (active) and -87.1% (active) with HCT-116 colon (10 µM unless noted). Besides, the growth in the experiment with HCC-2998 colon (10 µM unless noted) is -84% (active) and 2.03% (active); in the experiment on KM12 colon (10 µM unless noted), -60% (active) and -45.2% (active).
`CC(=O)/C=C/c1ccc(N(CCO)Cc2ccc(C(C)(C)C)cc2)cc1`: the growth was 60.2% (inactive) in the experiment with T-47D breast (10 µM); -83.2% (active) in the experiment with T-47D breast (100 µM); 79% (inactive) in the experiment with BT-549 breast (10 µM); -88.9% (active) with BT-549 breast (100 µM); 80.7% (inactive) with MDA-MB-435 melanoma (10 µM); -94.4% (active) with MDA-MB-435 melanoma (100 µM). The growth in the experiment with SW-620 colon (10 µM) was 83.9% (inactive); in the experiment with SW-620 colon (100 µM), -91.8% (active); in the experiment with MCF7 breast (10 µM) it was 62.9% (inactive); in the experiment with MCF7 breast (100 µM), -55.4% (active); in the experiment with HCT-116 colon (10 µM), 67.2% (inactive); in the experiment on HCT-116 colon (100 µM) it was -98.1% (active). For the same compound, the growth with HCC-2998 colon (10 µM) was 86.7% (inactive); with HCC-2998 colon (100 µM) it was -89.2% (active); in the experiment with KM12 colon (10 µM) it was 81.2% (inactive); in the experiment with KM12 colon (100 µM) it was -78.2% (active).
Regarding `CCN(Cc1ccccc1)c1ccc(/C=C2\COc3ccccc3C2=O)cc1`, the growth with T-47D breast (10 µM) is 78.3% (inactive); with T-47D breast (100 µM), 12.3% (inactive); in the experiment on BT-549 breast (10 µM), 95.6% (inactive); with BT-549 breast (100 µM), 16.3% (inactive); with MDA-MB-435 melanoma (10 µM) it was 95.7% (inactive); in the experiment on MDA-MB-435 melanoma (100 µM), -44.7% (active). Moreover, the growth is 87.4% (inactive) in the experiment on SW-620 colon (10 µM); 28.1% (inactive) with SW-620 colon (100 µM); 86.1% (inactive) in the experiment with HCT-116 colon (10 µM); 30.8% (inactive) in the experiment with HCT-116 colon (100 µM); 102% (inactive) in the experiment with HCC-2998 colon (10 µM); 66.8% (inactive) with HCC-2998 colon (100 µM). Also, the growth is 98.3% (inactive) in the experiment on KM12 colon (10 µM) and 21.8% (inactive) in the experiment on KM12 colon (100 µM).
With `N=c1ccccn1CCO`, the growth with T-47D breast (10 µM unless noted) is 103% (inactive); in the experiment with BT-549 breast (10 µM unless noted), 113% (inactive); in the experiment on MDA-MB-435 melanoma (10 µM unless noted) it was 113% (inactive); in the experiment with SW-620 colon (10 µM unless noted) it was 114% (inactive); with MCF7 breast (10 µM unless noted), 102% (inactive); in the experiment on HCT-116 colon (10 µM unless noted) it was 100% (inactive). In addition, the growth in the experiment with HCC-2998 colon (10 µM unless noted) was 94.6% (inactive); in the experiment with KM12 colon (10 µM unless noted), 112% (inactive).
For the compound `O=C(CN1C(=O)S/C(=C\C(Cl)=C\c2ccccc2)C1=O)NCCCn1ccnc1`, the growth with T-47D breast (10 µM unless noted) was 21.3% (inactive); with BT-549 breast (10 µM unless noted) it was 43.8% (inactive); in the experiment with MDA-MB-435 melanoma (10 µM unless noted), 20.2% (inactive); in the experiment on SW-620 colon (10 µM unless noted), 3.27% (active); in the experiment on MCF7 breast (10 µM unless noted) it was 15% (inactive); in the experiment on HCT-116 colon (10 µM unless noted), -57.2% (active). In addition, the growth in the experiment with HCC-2998 colon (10 µM unless noted) was 73.5% (inactive); with KM12 colon (10 µM unless noted), 33.9% (inactive).
On to `COc1cc(Cl)cc(-c2nn(C(=O)NS(=O)(=O)c3ccc(Cl)cc3)cc2-c2ccncc2)c1`, for which the growth in the experiment with T-47D breast (10 µM unless noted) was 90.8% (inactive); with BT-549 breast (10 µM unless noted) it was 41.2% (inactive); in the experiment on MDA-MB-435 melanoma (10 µM unless noted), 87.5% (inactive); with SW-620 colon (10 µM unless noted), 114% (inactive); with MCF7 breast (10 µM unless noted), 102% (inactive); with HCT-116 colon (10 µM unless noted) it was 95.2% (inactive). The figures for the growth in the experiment with HCC-2998 colon (10 µM unless noted) and with KM12 colon (10 µM unless noted) were 99.3% (inactive) and 92.9% (inactive), respectively.
On to `CCCc1cc(C(N)=S)ccn1`, for which the growth in the experiment with T-47D breast (10 µM unless noted) is 105% (inactive); in the experiment with BT-549 breast (10 µM unless noted) it was 98.1% (inactive); with MDA-MB-435 melanoma (10 µM unless noted) it was 105% (inactive); in the experiment with SW-620 colon (10 µM unless noted), 107% (inactive); with MCF7 breast (10 µM unless noted), 108% (inactive); with HCT-116 colon (10 µM unless noted) it was 95.8% (inactive). For the same compound, the growth in the experiment with HCC-2998 colon (10 µM unless noted) was 108% (inactive).
`Cc1ccc(NC(=O)c2ccc(CN3CCN(C)CC3)cc2)cc1Nc1nccc(-c2cccnc2)n1`: the growth in the experiment on T-47D breast (10 µM unless noted) was 81.4% (inactive) and 57.8% (inactive); in the experiment on BT-549 breast (10 µM unless noted), 105% (inactive) and 61.1% (inactive); in the experiment on MDA-MB-435 melanoma (10 µM unless noted), 92.6% (inactive) and 77.7% (inactive); in the experiment with SW-620 colon (10 µM unless noted), 110% (inactive) and 88.6% (inactive); in the experiment on MCF7 breast (10 µM unless noted), 91.9% (inactive) and 55.7% (inactive); in the experiment on HCT-116 colon (10 µM unless noted), 81.4% (inactive) and 55.1% (inactive). For the same compound, the growth is 122% (inactive) and 96.8% (inactive) in the experiment on HCC-2998 colon (10 µM unless noted); 107% (inactive) and 69% (inactive) in the experiment on KM12 colon (10 µM unless noted).
Turning to `O=C(/C=C/c1cccc(Oc2ccc(Cl)cc2)c1)c1ccccc1`, the growth in the experiment on T-47D breast (10 µM) is 77% (inactive); with T-47D breast (100 µM) it was -72% (active); with BT-549 breast (10 µM), 102% (inactive); with BT-549 breast (100 µM) it was -61.3% (active); in the experiment with MDA-MB-435 melanoma (10 µM), 94.8% (inactive); with MDA-MB-435 melanoma (100 µM), -84.8% (active). Besides, the growth with SW-620 colon (10 µM) is 19.7% (inactive); in the experiment on SW-620 colon (100 µM), -69.7% (active); in the experiment on MCF7 breast (10 µM), 11.5% (inactive); in the experiment on MCF7 breast (100 µM), -45.3% (active); with HCT-116 colon (10 µM), 55.9% (inactive); in the experiment on HCT-116 colon (100 µM), -82.2% (active). In addition, the growth in the experiment on HCC-2998 colon (10 µM) is 107% (inactive); in the experiment on HCC-2998 colon (100 µM), -97.8% (active); with KM12 colon (10 µM) it was 75.3% (inactive); in the experiment on KM12 colon (100 µM), -76.8% (active).
Consider `CN(C)CCNc1ncc(F)c(-c2cnc3cc(-c4cnn(C)c4)ccn23)n1`, for which the growth in the experiment on T-47D breast (0.005 µM) was 110% (inactive); with T-47D breast (30 µM), 81.7% (inactive); with BT-549 breast (0.005 µM), 97.8% (inactive); with BT-549 breast (30 µM) it was 69.4% (inactive); with MDA-MB-435 melanoma (0.005 µM), 101% (inactive); in the experiment on MDA-MB-435 melanoma (30 µM), 43.1% (inactive). Also, the growth in the experiment on SW-620 colon (0.005 µM) is 103% (inactive); with SW-620 colon (30 µM), 25.7% (inactive); in the experiment on HCT-116 colon (0.005 µM) it was 100% (inactive); in the experiment with HCT-116 colon (30 µM), 24.3% (inactive); in the experiment with HCC-2998 colon (0.005 µM), 116% (inactive); with HCC-2998 colon (30 µM) it was 54.5% (inactive). In addition, the growth was 87.8% (inactive) with KM12 colon (0.005 µM) and 10.7% (inactive) in the experiment with KM12 colon (30 µM).
